Bioassay records deposited in PubChem BioAssay by University of Kansas High Throughput Screening Laboratory.
Pf apPOL inh: Pf-apPOL DNA polymerase inhibition. Recombinant Pf-apPOL, molecular beacon fluorescence, 1.5 h. 210,000 compounds, 0.25% hits. inhibition, % at 10 µM
mHTT CaM bind: disrupts binding of mutant huntingtin to calmodulin; P42858; AlphaScreen His-mHTT/GST-CaM binding, luminescence; inhibition, % at 15 µM; 190,000 compounds, 3.6% hits; AID 1671202;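 note: 0% = both proteins with DMSO and 100% = one protein alone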
Target sequence (P42858 whole entry, looked up, stated change not applied): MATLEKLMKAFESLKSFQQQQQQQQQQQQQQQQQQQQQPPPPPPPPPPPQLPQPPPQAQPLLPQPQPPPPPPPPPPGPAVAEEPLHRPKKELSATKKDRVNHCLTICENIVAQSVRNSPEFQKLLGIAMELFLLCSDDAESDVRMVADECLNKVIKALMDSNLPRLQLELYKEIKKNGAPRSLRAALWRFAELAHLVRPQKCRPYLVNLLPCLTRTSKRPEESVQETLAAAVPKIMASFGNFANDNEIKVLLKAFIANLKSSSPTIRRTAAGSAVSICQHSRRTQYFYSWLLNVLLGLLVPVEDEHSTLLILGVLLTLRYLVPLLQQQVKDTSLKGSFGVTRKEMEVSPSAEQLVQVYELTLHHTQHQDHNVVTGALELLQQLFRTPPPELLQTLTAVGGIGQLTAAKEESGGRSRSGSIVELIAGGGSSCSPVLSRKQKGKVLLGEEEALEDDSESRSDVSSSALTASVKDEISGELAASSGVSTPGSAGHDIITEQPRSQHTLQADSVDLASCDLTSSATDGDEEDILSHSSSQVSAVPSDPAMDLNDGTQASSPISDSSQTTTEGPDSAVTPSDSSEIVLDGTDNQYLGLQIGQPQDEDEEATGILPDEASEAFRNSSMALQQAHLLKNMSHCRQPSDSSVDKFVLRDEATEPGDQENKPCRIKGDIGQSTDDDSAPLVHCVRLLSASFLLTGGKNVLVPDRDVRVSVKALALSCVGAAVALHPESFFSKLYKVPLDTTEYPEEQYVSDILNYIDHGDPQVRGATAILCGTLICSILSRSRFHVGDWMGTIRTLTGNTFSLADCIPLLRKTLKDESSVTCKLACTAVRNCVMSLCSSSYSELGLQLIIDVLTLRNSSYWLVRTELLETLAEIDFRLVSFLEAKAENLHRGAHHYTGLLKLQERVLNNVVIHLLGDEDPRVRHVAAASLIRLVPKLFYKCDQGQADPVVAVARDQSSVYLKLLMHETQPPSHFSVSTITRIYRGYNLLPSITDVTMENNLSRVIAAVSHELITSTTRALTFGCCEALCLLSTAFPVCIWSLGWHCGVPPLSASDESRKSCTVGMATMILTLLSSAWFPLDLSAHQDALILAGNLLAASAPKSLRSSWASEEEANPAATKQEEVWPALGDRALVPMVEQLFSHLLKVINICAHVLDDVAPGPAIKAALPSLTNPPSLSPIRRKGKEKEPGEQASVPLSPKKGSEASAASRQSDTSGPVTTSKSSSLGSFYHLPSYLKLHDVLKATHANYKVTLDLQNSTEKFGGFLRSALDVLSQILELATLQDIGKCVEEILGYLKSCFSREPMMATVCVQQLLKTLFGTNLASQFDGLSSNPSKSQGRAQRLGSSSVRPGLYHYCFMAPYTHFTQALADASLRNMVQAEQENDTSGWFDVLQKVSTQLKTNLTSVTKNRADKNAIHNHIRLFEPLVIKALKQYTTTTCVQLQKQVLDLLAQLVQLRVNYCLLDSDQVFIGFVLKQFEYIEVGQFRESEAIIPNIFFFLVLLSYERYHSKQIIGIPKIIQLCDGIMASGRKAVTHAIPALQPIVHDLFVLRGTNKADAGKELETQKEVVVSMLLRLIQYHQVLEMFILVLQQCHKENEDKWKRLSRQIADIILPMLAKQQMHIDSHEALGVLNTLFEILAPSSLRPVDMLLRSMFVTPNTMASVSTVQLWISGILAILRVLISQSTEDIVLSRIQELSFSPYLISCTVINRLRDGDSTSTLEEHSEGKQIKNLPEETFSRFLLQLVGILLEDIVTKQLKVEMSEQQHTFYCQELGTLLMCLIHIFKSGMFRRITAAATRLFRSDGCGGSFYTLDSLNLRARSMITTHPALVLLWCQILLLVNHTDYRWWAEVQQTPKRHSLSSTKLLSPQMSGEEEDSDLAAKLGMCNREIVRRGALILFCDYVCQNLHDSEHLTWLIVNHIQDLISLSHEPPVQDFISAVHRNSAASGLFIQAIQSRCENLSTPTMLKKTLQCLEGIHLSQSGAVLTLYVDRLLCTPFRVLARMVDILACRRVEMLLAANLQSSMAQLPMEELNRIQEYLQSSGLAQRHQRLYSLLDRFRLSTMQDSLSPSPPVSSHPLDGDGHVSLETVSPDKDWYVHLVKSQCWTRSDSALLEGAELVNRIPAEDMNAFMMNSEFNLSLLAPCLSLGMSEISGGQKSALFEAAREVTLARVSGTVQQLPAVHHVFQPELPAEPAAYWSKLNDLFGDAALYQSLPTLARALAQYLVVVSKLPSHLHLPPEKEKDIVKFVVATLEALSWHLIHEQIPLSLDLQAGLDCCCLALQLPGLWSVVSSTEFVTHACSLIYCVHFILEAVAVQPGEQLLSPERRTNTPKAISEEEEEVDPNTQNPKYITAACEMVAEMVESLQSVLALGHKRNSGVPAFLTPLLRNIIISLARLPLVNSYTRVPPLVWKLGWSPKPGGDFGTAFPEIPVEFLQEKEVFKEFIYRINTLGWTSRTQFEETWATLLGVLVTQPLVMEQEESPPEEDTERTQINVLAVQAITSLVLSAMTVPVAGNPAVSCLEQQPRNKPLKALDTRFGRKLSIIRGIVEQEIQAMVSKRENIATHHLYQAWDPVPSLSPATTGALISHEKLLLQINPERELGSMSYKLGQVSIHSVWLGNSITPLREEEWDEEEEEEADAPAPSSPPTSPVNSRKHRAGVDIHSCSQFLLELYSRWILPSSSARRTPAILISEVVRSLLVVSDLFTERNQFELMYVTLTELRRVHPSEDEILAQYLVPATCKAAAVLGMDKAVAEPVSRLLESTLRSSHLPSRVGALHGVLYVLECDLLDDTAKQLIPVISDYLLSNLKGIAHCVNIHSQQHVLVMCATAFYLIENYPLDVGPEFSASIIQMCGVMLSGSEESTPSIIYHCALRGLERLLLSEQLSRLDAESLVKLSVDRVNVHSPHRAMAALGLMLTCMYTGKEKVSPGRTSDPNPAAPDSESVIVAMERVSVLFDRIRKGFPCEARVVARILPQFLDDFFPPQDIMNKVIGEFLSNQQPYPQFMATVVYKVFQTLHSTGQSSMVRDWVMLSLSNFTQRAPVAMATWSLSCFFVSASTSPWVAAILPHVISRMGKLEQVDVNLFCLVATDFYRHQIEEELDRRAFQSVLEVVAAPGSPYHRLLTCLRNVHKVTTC
* hit, by the source's call; i = inactive; . = no result shown; + = active, no number. Hits are enriched below; roughly 3.6% of the tested compounds scored in any of these assays. Cut-off read from the data, not from the text of the source: active = inhibition above about 50%; inactive = the rest.

SMILES | Pf apPOL inh | mHTT CaM bind
Cc1ccc(-c2ncc(C(=O)N3CCCC3)c(N3CCN(C)CC3)n2)cc1 | 3 | 15
COc1ccc(C2/C=C\CN(S(=O)(=O)c3ccc(-c4ccccc4)cc3)CC(=O)N2Cc2ccc(F)cc2)cc1 (stereo not drawn) | -1 | -3
O=C(Nc1c(Cl)cc(Cl)c2cccnc12)c1ccco1 | -4 | 4
Cc1cc(C)cc(N=C2NC(=O)/C(=C/c3ccco3)S2)c1 | 2 | 79*
Cc1sc2nc(SCC(=O)c3ccc(O)c(O)c3)[nH]c(=O)c2c1C | -1 | 68*
Cc1ccc(S(=O)(=O)Nc2ccccc2-c2ccccc2)cc1 | -52 | -29
Cc1oc2cc(O)ccc2c(=O)c1-c1ccccc1 | 0 | -3
COc1ccccc1NS(=O)(=O)c1ccc(Cl)c(C(=O)Nc2ccc(Cl)cc2)c1 | 20 | 15
CCSc1nnc2c(n1)OC(c1cc3c(cc1[N+](=O)[O-])OCO3)Nc1ccccc1-2 (stereo not drawn) | 2 | 53*
COc1ccc(Cl)cc1CN1CCN(c2ccc(N3C(=O)COCC3=O)cc2[N+](=O)[O-])CC1 | -8 | 79*
Cc1cc2c3c(c1)C(C)CC(C)(C)N3C(=O)C2=O (stereo not drawn) | 0 | 17
CCOC(=O)c1ccc(NC(=O)N2CCCC2c2cc(C)on2)cc1 (stereo not drawn) | -7 | -8
O=c1ccc(-c2ccc(F)cc2)nn1CCc1nc(-c2cccc(Br)c2)no1 | -9 | 56*
CC(=O)N1CCC2(CC1)N=C(c1ccccc1O)CC(c1ccc(C)cc1C)N2 (stereo not drawn) | -5 | 58*
Cc1cccc(C)c1NC(=O)c1ccco1 | -6 | -9
Cc1ccc(-c2ccc(C)cc2[N+](=O)[O-])c([N+](=O)[O-])c1 | -1 | .
CCOc1cccc(C2CC(c3cccc(OC)c3)=NC3(CCN(C)CC3)N2)c1O (stereo not drawn) | 4 | 35
O=C(Nc1ccc(F)c(Cl)c1)N1CCC2(CC1)Nc1cc(F)ccc1-n1cccc12 | 2 | 97*
O=c1[nH]c2ccc(S(=O)(=O)Nc3ccc4c(c3)OCO4)cc2[nH]c1=O | 5 | 45
COc1ccc(Br)cc1C1NC(C(=O)O)CS1 (stereo not drawn) | -8 | 16
CC1CCCN(C(=O)c2cc3c(n2C)CCN(Cc2ccccc2)C3)C1 (stereo not drawn) | -2 | 69*
S=c1[nH]nc(-c2cc(-c3ccccc3)n[nH]2)n1/N=C/C=C/c1ccco1 | . | +
Nc1cc(-c2ccc(I)cc2)[nH]n1 | 3 | 25
CC1(C)CCN2CCC(C)(C)c3c(O)ccc1c32 | -4 | 71*
O=[N+]([O-])c1cc(C(F)(F)F)ccc1N1CCc2ccccc21 | 1 | 95*
SMILES | Pf apPOL inh | mHTT CaM bind
CCC[C@H]1[C@@H](OC(=O)NCCc2c[nH]c3ccccc23)CC[C@@]23CCCN2C(=O)CCC[C@@H]13 | 0 | 65*
CCn1cnc2c1c(=O)n(Cc1ccccc1)c(=O)n2-c1cccc(F)c1 | -1 | 4
N#CC1=C(N)Oc2cc(O)ccc2C1c1ccc(Br)cc1 (stereo not drawn) | -13 | 27
O=[N+]([O-])C(/C=C(\Cl)[N+](=O)[O-])=C1Nc2ccccc2N1 | 3 | 88*
O=C(Nc1ccccc1NC(=O)C1CCC1)c1ccccc1C(F)(F)F | -8 | -13
Cn1nc(C(=O)NCc2ccc(Cl)cc2)c2c1CCN(C(=O)CC1CCCC1)C2 | 3 | 41
O=C(CCN1CCCC1)NCC1OCCc2ccccc21 (stereo not drawn) | 1 | 5
O=C(c1ccccc1Cl)N1CCCN(C2CCN(Cc3ccc(F)cc3)C2=O)CC1 (stereo not drawn) | -4 | 57*
O[C@H]1CN(CC2CCCCC2)[C@@H](c2ccc(Cl)cc2)C[C@@H]1n1cc(-c2ccc(F)cc2)nn1 | 2 | 16
Cc1ccc(/C=C2\SC(c3ccccc3)=NC2=O)o1 | -6 | 56*
N#CC1=C(N)N(c2ccc(F)cc2)C2=C(C(=O)CCC2)C1c1ccc(Br)s1 (stereo not drawn) | 1 | 86*
CCN(CC)c1ccc(Nc2nc(-c3c(C)nc4ccccn34)cs2)cc1 | 64* | 97*
O=CNC1CCCc2c1[nH]c1ccc(OCc3ccccc3)cc21 (stereo not drawn) | -2 | 53*
Cc1ccccc1Nc1nc2nonc2n2nnnc12 | -10 | 2
O=c1c(-c2ccccc2)coc2c3c(ccc12)OCN(C1CCS(=O)(=O)C1)C3 (stereo not drawn) | -5 | -1
COc1ccc(C2=NN(CC(=O)NCc3ccccn3)C(=O)CC2)cc1 | -17 | 25
O=C(C1CN(c2nc3c(F)cccc3s2)C1)N1CCN(c2ccccc2O)CC1 | -14 | 26
Cc1cccc(NC(c2ccccc2)c2ccc3ccc(C)nc3c2O)n1 (stereo not drawn) | -1 | 77*
COc1ccc(C2C(C#N)=C(N)Oc3n[nH]c(-c4ccc(OC)c(OC)c4)c32)cc1O (stereo not drawn) | -1 | 10
O=C(Nc1ccc(F)cc1)Nc1nnc(-c2ccc(Cl)cc2Cl)o1 | -1 | -12
COCCc1nc(C2CCCN(C(=O)c3sccc3C)C2)n[nH]1 (stereo not drawn) | -5 | -3
O=C1CCCC2=C1C(c1ccccc1Cl)n1c(nc3ccccc31)N2 (stereo not drawn) | -12 | -5
O=[N+]([O-])c1ccccc1CN1CCOCC1 | 3 | 2
CC(C)Sc1cccc(C(=O)Nc2nnc(-c3ccnn3C(C)C)o2)c1 | -214 | 68*
Cc1cccc(-c2ccc(C(=O)NCc3ccc(F)cc3)cn2)c1 | -18 | -4
SMILES | Pf apPOL inh | mHTT CaM bind
O=C(c1c[nH]c2ccccc12)N1CCC2(CC1)NC(=O)N(Cc1cccc(Cl)c1)C2=O | -1 | 100*
O=C(Nc1ccc2c(c1)OCO2)c1ccc(Br)cc1 | -1 | 0
O=C1CC(c2cccs2)CC(O)=C1C=NCCN1CCNCC1 (stereo not drawn) | 10 | 0
O=C(Cc1ccccc1)N1CCCCC1c1nc(-c2ccncc2)no1 (stereo not drawn) | 0 | -16
COc1ccc(C2=NN3C(C2)c2cc(OC)ccc2OC3c2cc(OC)c(OC)c(OC)c2)cc1 (stereo not drawn) | -16 | 59*
CC(C)c1ccc(CNC(=O)c2nc3cccnc3n(C)c2=O)cc1 | 0 | 62*
O=S(=O)(NCCCc1nc2ccccc2[nH]1)c1ccc(Cl)cc1 | -7 | -2
COc1ccc2c(c1)c(=O)oc1cc3occ(-c4ccc(Cl)cc4)c3cc12 | 1 | 5
CCCC1=NN(c2ccccc2)C(=O)/C1=C\c1cc(Cl)c(O)c(OC)c1 | -6 | 66*
COCCCNC(=O)c1c[nH]c2ccc(S(=O)(=O)Nc3cccc(Cl)c3C)cc2c1=O | -4 | 44
O=C(c1ccco1)N1CCCc2cc(NS(=O)(=O)c3ccc4c(c3)OCCO4)ccc21 | -1 | -2
O=C(O)c1cnn2c(C(F)(F)F)cc(-c3cccs3)nc12 | -3 | 0
Clc1ccc2nonc2c1 | -10 | .
CCC(=O)NC(c1ccccc1)c1cc([N+](=O)[O-])c2cccnc2c1O (stereo not drawn) | 1 | 100*
O=C(Nc1ccccc1)O/N=C/c1ccc([N+](=O)[O-])cc1 | -2 | i
CC1=C(C(=O)Nc2ccccc2)C(c2cccc([N+](=O)[O-])c2)n2nnnc2N1 (stereo not drawn) | -1 | -1
